In PubChem BioAssay (EPA / NIEHS) one finds AC50 and outcome data, which are given here for 25 compounds.

Inconclusive results are not listed. Calls of active or inactive are those of the source. How the source made its calls: active means hit-call score of the fitted dose curve at least 0.9, where 1 is the maximum; inconclusive means response in the unintended direction; inactive means score below 0.9.

Assay [1] concerns the target human Elastase, ELANE (gene 1991) (UniProt P08246). As to the kind of experiment: NVS_ENZ_hElastase: NovaScreen (NVS) Enzymatic Assay for human Elastase (AID 2283153). Summed up:
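Cell-free elastase from human neutrophils, 1.5 h after dosing, activity read by absorbance. Primary screen in duplicate at 25 uM; hits (e.g., 30% inhibition) rerun in singleton concentration-response up to 50 uM, fitted versus DMSO.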

The target of assay [2] is human Esterase Plasma (ES), BCHE (gene 590) (UniProt P06276). As to the kind of experiment: NVS_ENZ_hES: NovaScreen (NVS) Enzymatic Assay for human Esterase Plasma (ES) (AID 2283157). Summed up: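 Cell-free enzyme assay using esterase extracted from human plasma; colorimetric absorbance read 0.25 hour after dosing. Single-concentration duplicate screen at 25 uM, then concentration-response up to 50 uM; loss of signal scored against DMSO baseline.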
human Esterase Plasma (ES), BCHE (gene 590), sequence (P06276 whole entry, looked up): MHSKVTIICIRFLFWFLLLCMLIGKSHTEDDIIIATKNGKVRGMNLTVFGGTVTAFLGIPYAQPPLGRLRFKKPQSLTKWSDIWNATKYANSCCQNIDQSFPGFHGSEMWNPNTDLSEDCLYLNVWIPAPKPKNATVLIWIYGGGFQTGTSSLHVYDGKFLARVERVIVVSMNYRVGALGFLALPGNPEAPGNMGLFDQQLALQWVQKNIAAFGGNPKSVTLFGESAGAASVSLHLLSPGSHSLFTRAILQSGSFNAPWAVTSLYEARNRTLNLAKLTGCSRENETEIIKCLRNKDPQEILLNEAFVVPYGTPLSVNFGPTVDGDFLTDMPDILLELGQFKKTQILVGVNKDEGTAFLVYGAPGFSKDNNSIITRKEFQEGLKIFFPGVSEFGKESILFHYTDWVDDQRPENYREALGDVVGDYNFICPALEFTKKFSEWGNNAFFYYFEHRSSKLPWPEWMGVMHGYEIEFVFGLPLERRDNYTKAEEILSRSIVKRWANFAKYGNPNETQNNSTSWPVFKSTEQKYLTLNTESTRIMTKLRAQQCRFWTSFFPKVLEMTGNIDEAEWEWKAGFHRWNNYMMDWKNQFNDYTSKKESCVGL

In assay [3] the target is Collagenase 3 (Homo sapiens) (UniProt P45452). The assay can be described thus: NVS_ENZ_hMMP13: NovaScreen (NVS) Enzymatic Assay for human Matrix Metalloproteinase-13 (MMP13) (AID 2283182). Summed up: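 Recombinant MMP13 cleaving fluorescent substrate, cell-free, measured 1 h after dosing. Primary duplicate screen at 25 uM; actives tested in concentration-response up to 50 uM; loss of signal relative to DMSO.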

In assay [4] the target is human Matrix Metalloproteinase-2 (MMP2), MMP2 (gene 4313) (UniProt P08253). The assay can be described thus: NVS_ENZ_hMMP2: NovaScreen (NVS) Enzymatic Assay for human Matrix Metalloproteinase-2 (MMP2) (AID 2283184). In outline:
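Cell-free recombinant MMP2 activity with a fluorescent substrate, read 1 h after dosing. Primary screen in duplicate at 25 uM; actives then run in concentration series; loss of signal fitted versus DMSO.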

The target in assay [5] is human Matrix Metalloproteinase-3 (MMP3), MMP3 (gene 4314) (UniProt P08254). As to the kind of experiment: NVS_ENZ_hMMP3: NovaScreen (NVS) Enzymatic Assay for human Matrix Metalloproteinase-3 (MMP3) (AID 2283185). Summed up: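 Cell-free recombinant human MMP3 activity, fluorescence intensity read 1 h after dosing. Primary screen duplicate at 25 uM, actives retested in concentration series; loss of signal vs DMSO baseline.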

Assay [6] deals with human Matrix Metalloproteinase-9 (MMP9), MMP9 (gene 4318) (UniProt P14780). As to the kind of experiment: NVS_ENZ_hMMP9: NovaScreen (NVS) Enzymatic Assay for human Matrix Metalloproteinase-9 (MMP9) (AID 2283190).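 Further: cell-free recombinant MMP9 protease activity read by fluorescent substrate signal; active means inhibition seen as loss of fluorescence signal versus DMSO.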 In outline:
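Cell-free recombinant MMP9 enzyme activity measured by fluorescence intensity 1 h after dosing. Primary screen in duplicate at 25 uM, actives followed in concentration series; loss of signal relative to DMSO.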

Assay [7] concerns the target human MAP Kinase-Activated Protein Kinase 2 (MAPKAPK2), MAPKAPK2 (gene 9261) (UniProt P49137). As to the kind of experiment: NVS_ENZ_hMAPKAPK2: NovaScreen (NVS) Enzymatic Assay for human MAP Kinase-Activated Protein Kinase 2 (MAPKAPK2) (AID 2283178). Summed up:
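Cell-free recombinant human MAPKAPK2 activity measured by fluorescence with electrophoretic mobility shift separation of substrate and product, 1 hr after dosing. Loss of signal versus DMSO; primary screen at 25 uM, concentration-response up to 50 uM.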

The target of assay [8] is human Matrix Metalloproteinase-7 (MMP7), MMP7 (gene 4316) (UniProt P09237). The assay can be described thus: NVS_ENZ_hMMP7: NovaScreen (NVS) Enzymatic Assay for human Matrix Metalloproteinase-7 (MMP7) (AID 2283183). In outline:
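Cell-free fluorescence enzymatic assay read 1 h after compound addition, activity loss analyzed against DMSO. Primary duplicate testing at 25 uM; compounds meeting threshold rerun in singleton concentration-response up to 50 uM.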

Assay [9] addresses human Janus Kinase 2 (Jak2), JAK2 (gene 3717) (UniProt O60674). The assay can be described thus: NVS_ENZ_hJak2: NovaScreen (NVS) Enzymatic Assay for human Janus Kinase 2 (Jak2) (AID 2283169). Summed up:
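Cell-free recombinant human JAK2 enzyme activity assay, fluorescence/electrophoretic mobility shift read 1 h after dosing. Screened in duplicate at 25 uM, then concentration-response up to 50 uM; activity as signal loss relative to DMSO.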

Assay [10] concerns the target human Phosphodiesterase 4A1 (PDE4A1), PDE4A (gene 5141) (UniProt P27815). As to the kind of experiment: NVS_ENZ_hPDE4A1: NovaScreen (NVS) Enzymatic Assay for human Phosphodiesterase 4A1 (PDE4A1) (AID 2283191). In outline: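 Cell-free recombinant human PDE4A1 with fluorescent substrate; product separated by electrophoretic mobility shift, 1 h. Screened at 25 uM, then up to 50 uM in concentration-response; loss of signal fitted against DMSO.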

Assay [11] has as its target human Phosphodiesterase 10 (PDE10), PDE10A (gene 10846) (UniProt Q9Y233). The assay can be described thus: NVS_ENZ_hPDE10: NovaScreen (NVS) Enzymatic Assay for human Phosphodiesterase 10 (PDE10) (AID 2283195). In outline: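 Fluorescence/mobility-shift readout of PDE10A enzyme activity, taken 1 h post-dosing. Primary screen in duplicate at 25 uM; actives (e.g. ≥30% inhibition) retested as singleton concentration-response, top concentration 50 uM.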

Assay [12] addresses human Insulin Receptor (InsR), INSR (gene 3643) (UniProt P06213). As to the kind of experiment: NVS_ENZ_hInsR: NovaScreen (NVS) Enzymatic Assay for human Insulin Receptor (InsR) (AID 2283168). In outline: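 Fluorescent substrate phosphorylation by recombinant kinase, product resolved by electrophoretic mobility shift, read 1 h after dosing. Screened in duplicate at 25 uM; hits (e.g., 30% inhibition) run in concentration-response to 50 uM; DMSO as baseline.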

Assay [13] deals with human c-Jun N-terminal Kinases (JNK2), MAPK9 (gene 5601) (UniProt P45984). The assay can be described thus: NVS_ENZ_hJNK2: NovaScreen (NVS) Enzymatic Assay for human c-Jun N-terminal Kinases (JNK2) (AID 2283171). Summed up:
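Cell-free recombinant human JNK2 activity assay; fluorescent substrate and product separated by electrophoretic mobility shift, read 1 h after dosing. Primary duplicate screen at 25 uM; actives run in concentration-response up to 50 uM, relative to DMSO.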

Assay [14] deals with Mitogen-activated protein kinase 3 (Homo sapiens) (UniProt P27361). The assay can be described thus: NVS_ENZ_hMAPK3: NovaScreen (NVS) Enzymatic Assay for human Mitogen-Activated Protein Kinase 3 (MAPK 3) (AID 2283177). In outline:
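Cell-free enzymatic assay with recombinant protein and specific substrate; fluorescence and electrophoretic mobility shift read-out 1 h after dosing. Primary screen duplicate at 25 uM; actives then run in concentration-response up to 50 uM, loss of signal versus DMSO.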

The target in assay [15] is cAMP-dependent protein kinase catalytic subunit alpha (Homo sapiens) (UniProt P17612). As to the kind of experiment: NVS_ENZ_hPKA: NovaScreen (NVS) Enzymatic Assay for human Protein Kinase A (PKA) (AID 2283192). Summed up:
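Recombinant human PKA with specific fluorescent substrate, product separated by electrophoretic mobility shift, read 1 h after dosing. Primary screen at 25 uM in duplicate; actives then run in concentration-response up to 50 uM, activity relative to DMSO.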

Assay [16] concerns the target human Phosphodiesterase 5 (PDE5), PDE5A (gene 8654) (UniProt O76074). The assay can be described thus: NVS_ENZ_hPDE5: NovaScreen (NVS) Enzymatic Assay for human Phosphodiesterase 5 (PDE5) (AID 2283194). Summed up: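 Recombinant human PDE5 with specific substrate, read 1 h after dosing by fluorescence with electrophoretic mobility-shift separation of substrate and product. Initial single-concentration duplicate screen at 25 uM, actives followed in concentration series; loss of activity versus DMSO.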

Assay [17] addresses Histone deacetylase 3 (Homo sapiens) (UniProt O15379). The assay can be described thus: NVS_ENZ_hHDAC3: NovaScreen (NVS) Enzymatic Assay for human Histone Deacetylase 3 (HDAC3) (AID 2283163). Summed up: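 Recombinant human HDAC3 with fluorescent substrate, 1 h after dosing; product separated from substrate by electrophoretic mobility shift and read by fluorescence. Primary screen at 25 uM in duplicate; actives (e.g. ≥30% inhibition) retested in concentration-response up to 50 uM.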

Assay [18] deals with human Mitogen- and Stress-activated Protein Kinase-1 (Msk1), RPS6KA5 (gene 9252) (UniProt O75582). As to the kind of experiment: NVS_ENZ_hMsk1: NovaScreen (NVS) Enzymatic Assay for human Mitogen- and Stress-activated Protein Kinase-1 (Msk1) (AID 2283187). In outline:
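Recombinant kinase with fluorescent substrate; product separated by electrophoretic mobility shift, read 1 h after dosing. Screened in duplicate at 25 uM; hits (e.g. ≥30% inhibition) tested in concentration–response up to 50 uM. DMSO baseline.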

human Elastase, ELANE (gene 1991), sequence (P08246 whole entry, looked up): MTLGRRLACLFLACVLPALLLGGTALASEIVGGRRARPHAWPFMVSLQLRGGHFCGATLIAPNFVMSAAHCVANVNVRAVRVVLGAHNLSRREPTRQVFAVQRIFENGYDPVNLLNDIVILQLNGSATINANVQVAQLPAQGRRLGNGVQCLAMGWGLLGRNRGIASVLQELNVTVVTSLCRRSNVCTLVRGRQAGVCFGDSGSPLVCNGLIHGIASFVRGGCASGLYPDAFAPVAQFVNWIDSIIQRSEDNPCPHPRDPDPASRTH
human Matrix Metalloproteinase-2 (MMP2), MMP2 (gene 4313), sequence (P08253 whole entry, looked up): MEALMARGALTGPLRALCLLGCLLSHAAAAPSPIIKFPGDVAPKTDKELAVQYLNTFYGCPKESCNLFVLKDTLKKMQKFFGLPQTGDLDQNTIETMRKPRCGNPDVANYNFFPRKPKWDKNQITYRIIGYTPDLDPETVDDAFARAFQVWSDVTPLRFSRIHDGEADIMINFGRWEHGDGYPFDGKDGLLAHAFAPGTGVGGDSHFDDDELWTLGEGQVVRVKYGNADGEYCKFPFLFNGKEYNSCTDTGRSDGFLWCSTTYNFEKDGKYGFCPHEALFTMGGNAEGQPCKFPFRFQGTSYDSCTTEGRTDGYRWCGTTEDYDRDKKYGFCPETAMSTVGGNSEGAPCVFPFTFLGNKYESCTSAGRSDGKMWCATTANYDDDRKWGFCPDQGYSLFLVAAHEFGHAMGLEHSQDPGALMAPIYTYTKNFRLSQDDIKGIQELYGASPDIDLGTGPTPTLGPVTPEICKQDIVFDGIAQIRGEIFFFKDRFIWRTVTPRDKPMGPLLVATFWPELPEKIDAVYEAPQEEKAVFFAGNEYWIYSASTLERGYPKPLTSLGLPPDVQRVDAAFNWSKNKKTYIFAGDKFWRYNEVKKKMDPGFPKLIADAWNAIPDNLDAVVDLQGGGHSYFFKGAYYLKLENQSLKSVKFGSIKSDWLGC
human MAP Kinase-Activated Protein Kinase 2 (MAPKAPK2), MAPKAPK2 (gene 9261), sequence (P49137 whole entry, looked up): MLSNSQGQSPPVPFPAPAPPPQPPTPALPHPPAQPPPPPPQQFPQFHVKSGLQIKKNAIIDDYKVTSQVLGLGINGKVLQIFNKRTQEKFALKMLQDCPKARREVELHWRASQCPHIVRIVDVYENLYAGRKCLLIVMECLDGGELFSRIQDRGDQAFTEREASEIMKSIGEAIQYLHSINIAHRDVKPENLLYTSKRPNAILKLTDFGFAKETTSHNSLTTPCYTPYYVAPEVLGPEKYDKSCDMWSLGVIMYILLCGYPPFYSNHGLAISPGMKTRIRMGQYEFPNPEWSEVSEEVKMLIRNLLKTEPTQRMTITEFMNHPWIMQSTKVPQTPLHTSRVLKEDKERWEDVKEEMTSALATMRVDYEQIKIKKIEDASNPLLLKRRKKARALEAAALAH
human Matrix Metalloproteinase-9 (MMP9), MMP9 (gene 4318), sequence (P14780 whole entry, looked up): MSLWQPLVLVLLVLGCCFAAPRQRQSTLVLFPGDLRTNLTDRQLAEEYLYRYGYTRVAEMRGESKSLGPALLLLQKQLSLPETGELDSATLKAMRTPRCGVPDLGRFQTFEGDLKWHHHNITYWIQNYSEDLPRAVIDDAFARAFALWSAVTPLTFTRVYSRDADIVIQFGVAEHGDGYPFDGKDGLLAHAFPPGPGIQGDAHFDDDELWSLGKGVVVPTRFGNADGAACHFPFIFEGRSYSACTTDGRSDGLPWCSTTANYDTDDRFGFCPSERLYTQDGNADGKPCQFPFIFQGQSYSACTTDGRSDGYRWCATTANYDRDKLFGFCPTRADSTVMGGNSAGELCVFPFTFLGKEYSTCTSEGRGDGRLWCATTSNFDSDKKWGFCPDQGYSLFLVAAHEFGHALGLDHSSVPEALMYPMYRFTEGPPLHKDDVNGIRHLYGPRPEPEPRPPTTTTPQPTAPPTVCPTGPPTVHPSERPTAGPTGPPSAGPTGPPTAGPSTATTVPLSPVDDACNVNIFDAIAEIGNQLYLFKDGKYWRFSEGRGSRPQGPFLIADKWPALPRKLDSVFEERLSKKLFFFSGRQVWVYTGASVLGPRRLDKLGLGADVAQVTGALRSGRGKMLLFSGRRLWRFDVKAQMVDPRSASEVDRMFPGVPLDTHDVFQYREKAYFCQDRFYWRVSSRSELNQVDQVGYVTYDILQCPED
human Phosphodiesterase 4A1 (PDE4A1), PDE4A (gene 5141), sequence (P27815 whole entry, looked up): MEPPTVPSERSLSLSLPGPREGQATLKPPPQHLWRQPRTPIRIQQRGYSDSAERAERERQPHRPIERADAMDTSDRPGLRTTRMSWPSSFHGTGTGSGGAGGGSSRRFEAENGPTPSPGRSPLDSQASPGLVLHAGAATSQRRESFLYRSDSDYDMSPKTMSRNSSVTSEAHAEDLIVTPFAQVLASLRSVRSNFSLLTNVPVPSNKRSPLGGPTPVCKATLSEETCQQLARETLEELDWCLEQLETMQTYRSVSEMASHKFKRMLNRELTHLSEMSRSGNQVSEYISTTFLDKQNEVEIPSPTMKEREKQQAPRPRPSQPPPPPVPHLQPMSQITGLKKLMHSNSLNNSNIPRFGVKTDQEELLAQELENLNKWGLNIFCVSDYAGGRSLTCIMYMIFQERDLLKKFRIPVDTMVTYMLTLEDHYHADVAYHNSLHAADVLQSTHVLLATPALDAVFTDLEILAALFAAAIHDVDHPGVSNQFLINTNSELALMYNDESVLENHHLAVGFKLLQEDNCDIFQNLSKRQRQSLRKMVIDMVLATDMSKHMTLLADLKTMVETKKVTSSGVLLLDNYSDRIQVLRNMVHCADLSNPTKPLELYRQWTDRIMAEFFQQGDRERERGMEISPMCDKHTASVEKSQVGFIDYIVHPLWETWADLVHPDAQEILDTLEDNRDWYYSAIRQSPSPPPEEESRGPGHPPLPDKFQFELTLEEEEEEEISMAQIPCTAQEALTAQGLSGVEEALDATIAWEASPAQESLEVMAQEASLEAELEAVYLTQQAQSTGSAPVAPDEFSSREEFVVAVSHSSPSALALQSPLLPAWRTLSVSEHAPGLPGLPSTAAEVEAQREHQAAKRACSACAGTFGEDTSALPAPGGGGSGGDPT
human Phosphodiesterase 10 (PDE10), PDE10A (gene 10846), sequence (Q9Y233 whole entry, looked up): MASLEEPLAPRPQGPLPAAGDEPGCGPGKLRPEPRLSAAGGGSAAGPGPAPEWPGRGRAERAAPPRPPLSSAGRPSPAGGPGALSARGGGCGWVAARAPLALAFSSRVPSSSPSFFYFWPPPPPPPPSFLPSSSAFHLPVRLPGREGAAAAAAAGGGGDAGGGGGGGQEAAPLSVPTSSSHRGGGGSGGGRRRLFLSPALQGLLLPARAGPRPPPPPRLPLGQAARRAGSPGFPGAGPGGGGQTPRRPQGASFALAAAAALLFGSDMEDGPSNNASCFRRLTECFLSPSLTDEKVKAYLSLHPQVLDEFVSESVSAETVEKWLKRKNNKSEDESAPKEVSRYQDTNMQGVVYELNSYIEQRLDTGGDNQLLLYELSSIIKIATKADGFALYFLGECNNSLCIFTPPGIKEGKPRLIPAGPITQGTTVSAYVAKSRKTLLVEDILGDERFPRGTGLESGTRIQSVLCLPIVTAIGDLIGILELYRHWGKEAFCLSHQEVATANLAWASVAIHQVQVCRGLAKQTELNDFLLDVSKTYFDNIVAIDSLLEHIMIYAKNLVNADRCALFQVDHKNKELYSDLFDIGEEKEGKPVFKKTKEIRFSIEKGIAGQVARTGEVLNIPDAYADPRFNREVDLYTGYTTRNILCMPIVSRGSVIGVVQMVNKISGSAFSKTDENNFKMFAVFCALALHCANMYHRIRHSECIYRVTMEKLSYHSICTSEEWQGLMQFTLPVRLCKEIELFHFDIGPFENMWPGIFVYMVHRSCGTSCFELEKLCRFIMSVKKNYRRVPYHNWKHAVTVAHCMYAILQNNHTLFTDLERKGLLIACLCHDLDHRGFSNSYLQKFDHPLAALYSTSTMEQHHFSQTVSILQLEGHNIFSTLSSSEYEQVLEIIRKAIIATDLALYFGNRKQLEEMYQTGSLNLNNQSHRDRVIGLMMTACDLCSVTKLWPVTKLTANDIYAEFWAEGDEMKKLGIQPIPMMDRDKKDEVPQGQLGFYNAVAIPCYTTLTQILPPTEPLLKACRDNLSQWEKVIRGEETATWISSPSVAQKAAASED
Mitogen-activated protein kinase 3 (Homo sapiens), sequence (P27361 whole entry, looked up): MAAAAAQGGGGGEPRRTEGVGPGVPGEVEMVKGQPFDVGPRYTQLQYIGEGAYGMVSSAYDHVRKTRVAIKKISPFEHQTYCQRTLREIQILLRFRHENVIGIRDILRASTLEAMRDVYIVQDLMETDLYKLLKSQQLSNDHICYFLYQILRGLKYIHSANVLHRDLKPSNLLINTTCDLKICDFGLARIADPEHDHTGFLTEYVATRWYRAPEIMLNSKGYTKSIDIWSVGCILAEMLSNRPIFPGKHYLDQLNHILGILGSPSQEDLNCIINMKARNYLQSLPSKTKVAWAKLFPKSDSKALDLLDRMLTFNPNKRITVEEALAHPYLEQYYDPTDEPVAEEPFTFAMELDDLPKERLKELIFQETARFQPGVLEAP

The term AC50 denotes the midpoint of the concentration-response curve, whichever way the signal moves. For the compound `CCN(Cc1cccnc1)C(=O)c1cccc(Cl)c1[C@]1(C)C(=O)N(Cc2ccc(OC)cc2OC)c2ccc(Cl)cc21`, the half-maximal activity concentration (AC50) in assay [1] was 3.84 µM (active); in [2], 16.8 µM (active); in assay [3], 9.38 µM (active); in [4] it was 14.8 µM (active); in assay [6], 24.9 µM (active). Besides, the compound was classed as inactive in assay [5].
Regarding `O=C1CCC(C2CCCCC2)CC1`, in assay [1], the AC50 is 10 µM (active). Moreover, the result in assay [5] was inactive.
As to `CCCCCCCCCCCO`, in [1], the AC50 is 27.4 µM (active).
For `O=C1c2ccccc2C(=O)N1CCc1noc(-c2ccc(CN3CCCCCC3)s2)n1`, the half-maximal activity concentration (AC50) in [2] was 18.2 µM (active).
For `Oc1ccc2ccccc2c1`, in assay [2], the compound was classed as inactive.
As to `CCCCCCCCOC(=O)c1cc(O)c(O)c(O)c1`, the half-maximal activity concentration (AC50) in assay [1] was 12.5 µM (active); in [3], 2.83 µM (active); in assay [8], 22.1 µM (active); in assay [4], 1.47 µM (active); in assay [5] it was 5.82 µM (active); in assay [6], 1.09 µM (active). Moreover, in assay [7], the compound was called inactive.
On to `CCN(Cc1cccc(S(=O)(=O)O)c1)c1ccc(C(=C2C=CC(=[N+](CC)Cc3cccc(S(=O)(=O)O)c3)C=C2)c2ccccc2S(=O)(=O)[O-])cc1`, for which the concentration at half-maximal activity (AC50) in assay [1] was 3.18 µM (active); in assay [9] it was 12.4 µM (active); in assay [4], 10.3 µM (active); in [5] it was 16.1 µM (active).
Turning to `CN1C(=O)N(c2ccccc2Br)Cc2cnc(Nc3ccc4c(c3)OCC(CO)O4)nc21` (stereo unspecified), the AC50 in [1] is 17 µM (active); in [10] it was 6.38 µM (active); in assay [11] it was 1.09 µM (active). Further, the compound was classed as inactive in [7] and in assay [5].
Take `COc1cc(C(=O)NC2CCN(C)CC2)ccc1Nc1ncc2c(n1)N(C1CCCC1)CC(F)(F)C(=O)N2C`: the compound was classed as inactive in assay [2], in [13] and in assay [14]. For the same compound, the AC50 in [12] is 0.00746 µM (active); in assay [10] it was 9.1 µM (active); in [15] it was 6.04 µM (active); in [16] it was 0.00376 µM (active); in assay [11] it was 3.76 µM (active).
For the compound `CC[C@@H]1C[C@H](N(Cc2cc(C(F)(F)F)cc(C(F)(F)F)c2)C(C)=O)c2cc(C(F)(F)F)ccc2N1C(=O)OC(C)C`, the outcome in assay [1] was inactive.
On to `C[C@]12CC[C@@H]3c4ccc(O)cc4CC[C@H]3[C@@H]1CC[C@H]2O`, for which the outcome in assay [2] and in assay [8] was inactive.
As for `CN(C)c1ccc(C(=C2C=CC(=[N+](C)C)C=C2)c2ccc(N(C)C)cc2)cc1`, the values for the AC50 in assay [2] and in assay [6] were 1.62 µM (active) and 14.5 µM (active), respectively.
Consider `COc1cccc([C@H](O)C2CCN(CCc3ccc(F)cc3)CC2)c1OC`, for which, in [2], the concentration at half-maximal activity (AC50) is 18.2 µM (active). For the same compound, the call in [10] was inactive.
As for `CC(=O)N1CCN(c2ccc(OC[C@H]3CO[C@](Cn4ccnc4)(c4ccc(Cl)cc4Cl)O3)cc2)CC1`, the compound was called inactive in assay [17].
As to `OCCO`, the compound was classed as inactive in assay [12].
For `CCCC(=O)OCCC(C)C`, the compound was classed as inactive in assay [13] and in [14].
In the case of `c1ccc2ccccc2c1`, the call in assay [14] and in [18] was inactive.
For the compound `Cc1oc2c(NC(=O)c3c(Cl)cccc3Cl)cccc2c1C(C)(C)O`, in assay [7], the outcome was inactive.
On to `Cc1cc2c(cc1C(F)(F)F)N(C(=O)Nc1ccc(Oc3cccnc3C)nc1)CC2`, for which the call in assay [7] was inactive.
Turning to `CO[C@H]1/C=C/O[C@@]2(C)Oc3c(C)c(O)c4c(O)c(c(/C=N/N5CCN(C)CC5)c(O)c4c3C2=O)NC(=O)/C(C)=C\C=C\[C@H](C)[C@H](O)[C@@H](C)[C@@H](O)[C@@H](C)[C@H](OC(C)=O)[C@@H]1C`, the compound was called inactive in assay [3].
As to `COCC(C)OCC(C)OCC(C)O` (stereo unspecified), the compound was called inactive in assay [3].
Consider `O=C(O)c1ccccc1C(=O)OCc1ccccc1`, for which the call in assay [18] was inactive.
Turning to `O=C=NCCCCCCN=C=O`, the call in [6] was inactive.
With `O=C(Nc1ccc(Cl)cc1)Nc1ccc(Cl)c(Cl)c1`, the result in [10] was inactive.
Regarding `O=C(O)Cc1cc(I)c(Oc2ccc(O)c(I)c2)c(I)c1`, the half-maximal activity concentration (AC50) in assay [11] was 3.32 µM (active).
